Experimental data as given in PubChem BioAssay AID651702 (NMMLSC, 2012).
Among all 360,000 compounds or so, about 2,400 (0.67%) were called active. The sample holds actives, similar compounds and a random draw of the others, so the mix is not that of the screen.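 The calls were made as follows: active = inhibition above about 55% (limit read from the data); inconclusive = no clear call, values can overlap the other calls; inactive = the rest.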

Assay: LAMP-1 surface exposure blockers, TALL-104 cells – cell-based, flow cytometry, MLPCN library, primary screen (AID 651702)
Conditions: TALL-104 LAMP-1 surface exposure, at 10 µM, active compounds read high, cells stimulated with thapsigargin and PMA

With `Cc1nc(SCC(=O)c2ccccc2)c([N+](=O)[O-])[nH]1` as the compound, how does the inhibition read?
Its inhibition is 0.6% (inactive).

Which inhibition does the source give for `O=C(NCC(F)(F)F)Nc1nnc(C(F)(F)F)s1` here?
The inhibition was 4.2% (inactive).

With `COc1ccc(OC)c(CN2C(=O)CCC2(C)c2nnnn2Cc2ccccc2)c1` (stereo not drawn) as the compound, how does the inhibition read?
The inhibition was -8.5% (inactive).

For `COc1ccc(C23NCCN2C(=O)c2ccccc23)cc1` (stereo not drawn), which inhibition is on record?
Its inhibition is 8.9% (inactive).

Which inhibition does the source give for `COc1ccccc1N1CCN(c2ncnc3sc(C)c(-c4ccccc4)c23)CC1` here?
The inhibition was 57.5% (active).

With `CCCCC[C@H](C)N1C[C@@H](COCc2ccccc2)Oc2cc(N3CC[C@@H](N(C)C)C3)ccc2S1(=O)=O` as the compound, how does the inhibition read?
Its inhibition is 56.2% (active).

Which inhibition does the source give for `CCCCC[C@H](C)N1C[C@@H](COCc2ccccc2)Oc2cc(N3CCC[C@@H]3CO)ccc2S1(=O)=O` here?
Its inhibition is 0.2% (inactive).

Which inhibition does the source give for `O=S(=O)(Nc1ccc(OC(F)(F)F)cc1)c1cccc2nonc12` here?
The inhibition was -6.5% (inactive).

With `Nc1nc(SCc2ccc([N+](=O)[O-])cc2)c2ncn(C3OC(CO)C(O)C3O)c2n1` (stereo not drawn) as the compound, how does the inhibition read?
The inhibition was -2.7% (inactive).

With `COc1ccc(S(=O)(=O)N2CCN(CC(=O)N3CCOCC3)CC2)cc1OC` as the compound, how does the inhibition read?
Its inhibition is -0.5% (inactive).

With `Cc1ccc(NC(=O)CN2CCCCC2)c2c1CC(C)(C)O2` as the compound, how does the inhibition read?
The inhibition was -0.4% (inactive).

With `CC(C)(C)NS(=O)(=O)CC12CCC(CC1=O)C2(C)C` (stereo not drawn) as the compound, how does the inhibition read?
The inhibition was -2.4% (inactive).

With `CCCCC(CC)CNCc1cccn1CCN1CCOCC1` (stereo not drawn) as the compound, how does the inhibition read?
The inhibition was 19.8% (inactive).

With `COc1ccc(CC(NC(C)=O)C(=O)NC2CCN(C(=O)c3ccc(Cl)cc3)CC2)cc1` (stereo not drawn) as the compound, how does the inhibition read?
The inhibition was -6.3% (inactive).

Which inhibition does the source give for `CC(C)(C)NC(=O)CN(Cc1cccs1)C(=O)CNS(=O)(=O)c1ccccc1` here?
Its inhibition is -2.2% (inactive).

For `C=CCn1c(SCc2ccc(Cl)c(Cl)c2)nnc1C(CO)NC(=O)c1ccc(OC)cc1` (stereo not drawn), which inhibition is on record?
Its inhibition is 0.1% (inactive).

With `COc1cccc(NC(=O)C2c3cc(OC)c(OC)cc3C(=O)N(C)C2c2cccnc2)c1` (stereo not drawn) as the compound, how does the inhibition read?
The inhibition was 1.8% (inactive).

For `CN1C(=O)/C(=C\c2ccc(-c3ccccc3)o2)SC1=S`, which inhibition is on record?
Its inhibition is 66.7% (active).

With `COc1ccc(/C=C(\C#N)c2c[nH]c3ccccc23)cc1` as the compound, how does the inhibition read?
The inhibition was 90.4% (active).

With `CC(C)c1ccccc1OCC(O)CN(CC(O)COc1cccc2ccccc12)C(C)C` (stereo not drawn) as the compound, how does the inhibition read?
Its inhibition is 73.4% (active).

Which inhibition does the source give for `O=S(=O)(Nc1ccc2ccccc2c1)N1CCCCC1` here?
Its inhibition is -2.7% (inactive).

With `CC1CCc2c(nc3ncnn3c2Nc2ccc(OC(F)(F)F)cc2)C1` (stereo not drawn) as the compound, how does the inhibition read?
The inhibition was -1.5% (inactive).

For `O=C(Cc1ccc(NC(=O)C2CCCN(C(=O)CCc3ccccc3)C2)cc1)Nc1ccc(C(=O)N2CCOCC2)cc1` (stereo not drawn), which inhibition is on record?
The inhibition was -2% (inactive).

With `CC(C)Cn1cnc2c(SCc3ccc(Cl)cc3)nc(N)nc21` as the compound, how does the inhibition read?
The inhibition was 90.1% (active).

For `Cc1cc(C)n(CC(O)CN(c2ccccc2)S(=O)(=O)c2ccc3ccccc3c2)n1` (stereo not drawn), which inhibition is on record?
Its inhibition is -1% (inactive).

With `Cc1cccc(-c2nc3ccc(C(=O)NCCN4CCN(C)CC4)cc3nc2-c2cccc(C)c2)c1` as the compound, how does the inhibition read?
Its inhibition is 57.4% (active).

With `C#CCN1C(=O)C(O)(CC(=O)c2cc(OC)ccc2OC)c2ccccc21` (stereo not drawn) as the compound, how does the inhibition read?
The inhibition was -1.2% (inactive).

Which inhibition does the source give for `Cc1nc2nc(SCC(=O)c3ccccc3)[nH]c2cc1Br` here?
The inhibition was -2.1% (inactive).

For `COc1ccccc1CN1CCN(Cc2cc(OC)c(OC)cc2OC)CC1`, which inhibition is on record?
Its inhibition is 4.3% (inactive).

With `COc1ccc(OC)c(NC(=O)CN(Cc2ccc(Cl)cc2)S(C)(=O)=O)c1` as the compound, how does the inhibition read?
The inhibition was 6.3% (inactive).

For `CC1CCCN(S(=O)(=O)c2ccc(N(C(=O)c3cnccn3)C(C(=O)NC3CCCCC3)c3cccs3)cc2)C1` (stereo not drawn), which inhibition is on record?
The inhibition was 0.9% (inactive).

Which inhibition does the source give for `Cc1ccc(CN(C)Cc2cc(=O)oc3cc(C)c(Cl)cc23)cc1` here?
The inhibition was -0.1% (inactive).

Which inhibition does the source give for `CCOc1ccc(/C=C/C(=O)OCC(=O)c2ccccc2OC)cc1OC` here?
The inhibition was -4.4% (inactive).
